Laboratory results taken from paper PMC7862700, “An all-to-all approach to the identification of sequence-specific readers for epigenetic DNA modifications on cytosine”.

Assays:
Assay in all cases: DAPPL (digital affinity profiling via proximity ligation, sequencing); 10 mM Tris-HCl pH 7.5, 50 mM NaCl, 1 mM DTT, 4% glycerol, room temperature, 30 min; GST-TFs on glutathione beads, 16-mer random dsDNA library, 0.1% formaldehyde crosslink after washing; high values mean tight binding
Settings in all cases: protein: recombinant; tags: N-terminal GST; dsDNA, one strand shown
FEV = molecular target: T1, FEV (Homo sapiens, UniProt Q99581 1-238)
T1 sequence: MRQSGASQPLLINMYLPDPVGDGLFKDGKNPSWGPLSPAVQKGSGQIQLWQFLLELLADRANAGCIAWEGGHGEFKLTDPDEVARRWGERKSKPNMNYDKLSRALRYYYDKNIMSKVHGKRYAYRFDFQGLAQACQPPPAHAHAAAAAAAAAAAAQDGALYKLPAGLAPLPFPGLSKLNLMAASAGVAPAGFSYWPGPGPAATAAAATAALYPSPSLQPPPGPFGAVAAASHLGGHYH
Method in brief: (§1)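 Pools of DNA-barcoded human transcription factors, expressed in yeast as GST fusions on glutathione beads and combined with a tag-only sample, were incubated with 200 nmole of a 16-mer random double-stranded DNA library. Incubation took 30 min at room temperature in Tris/NaCl/DTT/glycerol buffer and was followed by washing, 0.1% formaldehyde crosslinking, proximity ligation (BsaI/T4 ligase, 1 h, 37 °C), PCR amplification and sequencing on an Illumina NextSeq500. Binding signal is the ratio of a hexamer's read frequency for a factor to its frequency for the tag-only sample.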

ETV5 = ETV5 (Homo sapiens, UniProt P41161 1-510)
Method in brief: as §1

SPIC = molecular target: T2, SPIC (Homo sapiens, UniProt Q8N5J4 1-248)
T2 sequence: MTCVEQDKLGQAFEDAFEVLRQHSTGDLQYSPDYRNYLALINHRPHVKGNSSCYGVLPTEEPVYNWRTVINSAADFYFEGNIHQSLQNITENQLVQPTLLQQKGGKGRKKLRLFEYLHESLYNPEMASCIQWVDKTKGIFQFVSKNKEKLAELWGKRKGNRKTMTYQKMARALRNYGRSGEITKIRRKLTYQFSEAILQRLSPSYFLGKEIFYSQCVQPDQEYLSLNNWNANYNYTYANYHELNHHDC
Method in brief: as §1

ELF4 = ELF4 (Homo sapiens, UniProt Q99607 1-663)
Method in brief: as §1

ELK4 = molecular target: T3, ELK4 (Homo sapiens, UniProt P28324-2 1-405)
T3 sequence: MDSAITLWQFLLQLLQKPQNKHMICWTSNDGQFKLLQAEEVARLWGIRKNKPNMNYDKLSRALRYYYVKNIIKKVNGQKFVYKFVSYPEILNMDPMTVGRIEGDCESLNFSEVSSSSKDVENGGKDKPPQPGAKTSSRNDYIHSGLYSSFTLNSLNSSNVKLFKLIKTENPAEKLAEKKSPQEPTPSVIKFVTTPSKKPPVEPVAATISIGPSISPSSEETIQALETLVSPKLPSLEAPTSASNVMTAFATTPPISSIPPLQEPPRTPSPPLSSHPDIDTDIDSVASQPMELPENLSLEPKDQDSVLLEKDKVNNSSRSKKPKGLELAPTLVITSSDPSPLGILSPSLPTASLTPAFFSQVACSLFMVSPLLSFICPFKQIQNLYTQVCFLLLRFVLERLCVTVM
Method in brief: as §1

ETV2 = molecular target: T4, ETV2 (Homo sapiens, UniProt O00321 1-342)
T4 sequence: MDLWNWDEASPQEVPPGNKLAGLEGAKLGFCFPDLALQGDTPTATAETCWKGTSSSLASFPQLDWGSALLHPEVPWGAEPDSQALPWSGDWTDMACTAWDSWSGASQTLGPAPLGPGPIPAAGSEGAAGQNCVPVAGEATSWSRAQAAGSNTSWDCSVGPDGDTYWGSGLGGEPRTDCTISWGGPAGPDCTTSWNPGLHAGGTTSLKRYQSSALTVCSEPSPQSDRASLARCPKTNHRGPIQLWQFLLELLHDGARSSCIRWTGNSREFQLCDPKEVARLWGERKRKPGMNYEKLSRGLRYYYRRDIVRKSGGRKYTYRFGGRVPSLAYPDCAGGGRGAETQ
Method in brief: as §1

ELF3 = molecular target: T5, ELF3 (Homo sapiens, UniProt P78545 1-371)
T5 sequence: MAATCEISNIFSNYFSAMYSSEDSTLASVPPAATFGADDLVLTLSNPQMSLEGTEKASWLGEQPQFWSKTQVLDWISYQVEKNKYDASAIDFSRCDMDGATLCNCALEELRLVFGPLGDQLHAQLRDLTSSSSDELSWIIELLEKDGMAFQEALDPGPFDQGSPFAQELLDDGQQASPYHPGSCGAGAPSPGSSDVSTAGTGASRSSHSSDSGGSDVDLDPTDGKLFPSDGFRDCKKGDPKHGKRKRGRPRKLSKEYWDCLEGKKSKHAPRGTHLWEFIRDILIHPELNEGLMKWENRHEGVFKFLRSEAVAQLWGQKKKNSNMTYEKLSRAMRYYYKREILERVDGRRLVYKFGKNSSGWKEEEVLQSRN
Method in brief: as §1

ETV1 = ETV1 (Homo sapiens, UniProt P50549 1-477)
Method in brief: as §1

ELF4, sequence (Q99607 whole entry): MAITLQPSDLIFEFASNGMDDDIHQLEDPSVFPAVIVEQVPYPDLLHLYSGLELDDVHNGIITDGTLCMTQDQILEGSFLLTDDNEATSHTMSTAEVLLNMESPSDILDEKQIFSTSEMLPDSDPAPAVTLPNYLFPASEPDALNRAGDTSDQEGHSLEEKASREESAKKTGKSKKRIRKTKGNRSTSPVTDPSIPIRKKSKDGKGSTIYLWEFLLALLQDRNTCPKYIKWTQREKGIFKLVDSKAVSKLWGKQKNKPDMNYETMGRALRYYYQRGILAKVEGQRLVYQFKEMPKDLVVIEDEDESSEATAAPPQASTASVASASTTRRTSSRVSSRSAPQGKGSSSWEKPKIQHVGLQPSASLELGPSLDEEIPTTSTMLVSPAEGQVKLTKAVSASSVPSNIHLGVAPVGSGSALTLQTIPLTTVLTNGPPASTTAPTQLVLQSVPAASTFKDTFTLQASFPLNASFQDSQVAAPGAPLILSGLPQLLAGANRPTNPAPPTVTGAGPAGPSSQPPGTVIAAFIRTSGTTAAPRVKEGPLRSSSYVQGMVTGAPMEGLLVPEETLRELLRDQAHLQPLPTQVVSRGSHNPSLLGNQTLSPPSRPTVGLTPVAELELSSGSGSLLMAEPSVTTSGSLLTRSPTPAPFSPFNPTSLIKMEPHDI
ETV5, sequence (P41161 whole entry): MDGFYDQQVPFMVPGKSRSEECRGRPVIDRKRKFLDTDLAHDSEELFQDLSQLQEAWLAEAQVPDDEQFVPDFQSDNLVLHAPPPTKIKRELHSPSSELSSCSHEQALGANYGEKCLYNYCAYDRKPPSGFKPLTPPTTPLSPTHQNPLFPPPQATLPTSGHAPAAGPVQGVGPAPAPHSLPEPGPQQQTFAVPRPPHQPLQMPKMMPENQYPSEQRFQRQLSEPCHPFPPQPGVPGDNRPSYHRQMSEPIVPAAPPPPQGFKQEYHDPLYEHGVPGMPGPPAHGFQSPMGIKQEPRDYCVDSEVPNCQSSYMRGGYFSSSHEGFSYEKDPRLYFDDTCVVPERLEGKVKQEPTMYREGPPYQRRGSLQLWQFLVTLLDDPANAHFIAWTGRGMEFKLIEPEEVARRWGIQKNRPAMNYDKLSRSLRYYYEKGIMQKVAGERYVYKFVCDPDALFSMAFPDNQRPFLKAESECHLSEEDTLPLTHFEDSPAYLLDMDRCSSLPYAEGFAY
ETV1, sequence (P50549 whole entry): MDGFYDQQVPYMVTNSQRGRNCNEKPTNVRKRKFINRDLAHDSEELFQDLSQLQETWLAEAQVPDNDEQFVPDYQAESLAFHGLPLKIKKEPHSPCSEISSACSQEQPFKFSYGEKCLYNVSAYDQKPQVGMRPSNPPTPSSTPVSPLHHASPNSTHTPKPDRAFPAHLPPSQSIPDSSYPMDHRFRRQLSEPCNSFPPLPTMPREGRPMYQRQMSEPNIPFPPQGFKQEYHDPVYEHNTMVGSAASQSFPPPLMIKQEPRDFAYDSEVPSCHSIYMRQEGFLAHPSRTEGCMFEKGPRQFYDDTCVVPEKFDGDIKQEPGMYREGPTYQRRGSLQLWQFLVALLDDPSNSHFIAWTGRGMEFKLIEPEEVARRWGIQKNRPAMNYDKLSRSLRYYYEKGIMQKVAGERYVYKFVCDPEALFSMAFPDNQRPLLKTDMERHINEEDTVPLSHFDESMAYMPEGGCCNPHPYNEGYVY

Sequence | binding signal (FEV) | binding signal (ETV5) | binding signal (SPIC) | binding signal (ELF4) | binding signal (ELK4) | binding signal (ETV2) | binding signal (ELF3) | binding signal (ETV1)
ACACAA | 1.17 fold enrichment (6-mer frequency, TF over GST control) | 1.19 fold enrichment (6-mer frequency, TF over GST control) | 1.22 fold enrichment (6-mer frequency, TF over GST control) | 1.17 fold enrichment (6-mer frequency, TF over GST control) | 1.05 fold enrichment (6-mer frequency, TF over GST control) | 1.1 fold enrichment (6-mer frequency, TF over GST control) | 1.11 fold enrichment (6-mer frequency, TF over GST control) | 1.14 fold enrichment (6-mer frequency, TF over GST control)
CCGTCA | 1.19 fold enrichment (6-mer frequency, TF over GST control) | 1.23 fold enrichment (6-mer frequency, TF over GST control) | 1.13 fold enrichment (6-mer frequency, TF over GST control) | 1.26 fold enrichment (6-mer frequency, TF over GST control) | 1.31 fold enrichment (6-mer frequency, TF over GST control) | 1.24 fold enrichment (6-mer frequency, TF over GST control) | 1.35 fold enrichment (6-mer frequency, TF over GST control) | 1.22 fold enrichment (6-mer frequency, TF over GST control)
GTCACA | 1.11 fold enrichment (6-mer frequency, TF over GST control) | 1.1 fold enrichment (6-mer frequency, TF over GST control) | 1.04 fold enrichment (6-mer frequency, TF over GST control) | 1.08 fold enrichment (6-mer frequency, TF over GST control) | 1.07 fold enrichment (6-mer frequency, TF over GST control) | 1.01 fold enrichment (6-mer frequency, TF over GST control) | 1.08 fold enrichment (6-mer frequency, TF over GST control) | 1.06 fold enrichment (6-mer frequency, TF over GST control)
CTGTCC | 1.19 fold enrichment (6-mer frequency, TF over GST control) | 1.41 fold enrichment (6-mer frequency, TF over GST control) | 1.13 fold enrichment (6-mer frequency, TF over GST control) | 1.28 fold enrichment (6-mer frequency, TF over GST control) | 1.24 fold enrichment (6-mer frequency, TF over GST control) | 1.2 fold enrichment (6-mer frequency, TF over GST control) | 1.17 fold enrichment (6-mer frequency, TF over GST control) | 1.4 fold enrichment (6-mer frequency, TF over GST control)
CTACAG | 1.04 fold enrichment (6-mer frequency, TF over GST control) | 1.07 fold enrichment (6-mer frequency, TF over GST control) | 1.04 fold enrichment (6-mer frequency, TF over GST control) | 1.02 fold enrichment (6-mer frequency, TF over GST control) | 1.07 fold enrichment (6-mer frequency, TF over GST control) | 1.02 fold enrichment (6-mer frequency, TF over GST control) | 1 fold enrichment (6-mer frequency, TF over GST control) | 1.06 fold enrichment (6-mer frequency, TF over GST control)
ATATGT | 1.11 fold enrichment (6-mer frequency, TF over GST control) | 1.1 fold enrichment (6-mer frequency, TF over GST control) | 1.18 fold enrichment (6-mer frequency, TF over GST control) | 1.14 fold enrichment (6-mer frequency, TF over GST control) | 1.21 fold enrichment (6-mer frequency, TF over GST control) | 1.04 fold enrichment (6-mer frequency, TF over GST control) | 1.14 fold enrichment (6-mer frequency, TF over GST control) | 1.12 fold enrichment (6-mer frequency, TF over GST control)
CCGGAC | 2.05 fold enrichment (6-mer frequency, TF over GST control) | 1.57 fold enrichment (6-mer frequency, TF over GST control) | 1.22 fold enrichment (6-mer frequency, TF over GST control) | 1.44 fold enrichment (6-mer frequency, TF over GST control) | 1.15 fold enrichment (6-mer frequency, TF over GST control) | 1.39 fold enrichment (6-mer frequency, TF over GST control) | 1.45 fold enrichment (6-mer frequency, TF over GST control) | 1.53 fold enrichment (6-mer frequency, TF over GST control)
ACACCT | 1.03 fold enrichment (6-mer frequency, TF over GST control) | 1.03 fold enrichment (6-mer frequency, TF over GST control) | 1.04 fold enrichment (6-mer frequency, TF over GST control) | 1.11 fold enrichment (6-mer frequency, TF over GST control) | 1.1 fold enrichment (6-mer frequency, TF over GST control) | 1.03 fold enrichment (6-mer frequency, TF over GST control) | 1.03 fold enrichment (6-mer frequency, TF over GST control) | 1.13 fold enrichment (6-mer frequency, TF over GST control)
CCACCC | 1.17 fold enrichment (6-mer frequency, TF over GST control) | 1.25 fold enrichment (6-mer frequency, TF over GST control) | 1.21 fold enrichment (6-mer frequency, TF over GST control) | 1.32 fold enrichment (6-mer frequency, TF over GST control) | 1.38 fold enrichment (6-mer frequency, TF over GST control) | 1.3 fold enrichment (6-mer frequency, TF over GST control) | 1.37 fold enrichment (6-mer frequency, TF over GST control) | 1.16 fold enrichment (6-mer frequency, TF over GST control)
ACGCTG | 1.09 fold enrichment (6-mer frequency, TF over GST control) | 1.08 fold enrichment (6-mer frequency, TF over GST control) | 1.15 fold enrichment (6-mer frequency, TF over GST control) | 1.17 fold enrichment (6-mer frequency, TF over GST control) | 1.21 fold enrichment (6-mer frequency, TF over GST control) | 1.05 fold enrichment (6-mer frequency, TF over GST control) | 1.05 fold enrichment (6-mer frequency, TF over GST control) | 1.12 fold enrichment (6-mer frequency, TF over GST control)
CCGGTC | 1.62 fold enrichment (6-mer frequency, TF over GST control) | 1.22 fold enrichment (6-mer frequency, TF over GST control) | 1.01 fold enrichment (6-mer frequency, TF over GST control) | 1.08 fold enrichment (6-mer frequency, TF over GST control) | 1.18 fold enrichment (6-mer frequency, TF over GST control) | 1.08 fold enrichment (6-mer frequency, TF over GST control) | 1.14 fold enrichment (6-mer frequency, TF over GST control) | 1.17 fold enrichment (6-mer frequency, TF over GST control)
GGCCTC | 1.07 fold enrichment (6-mer frequency, TF over GST control) | 1.15 fold enrichment (6-mer frequency, TF over GST control) | 1.01 fold enrichment (6-mer frequency, TF over GST control) | 1.12 fold enrichment (6-mer frequency, TF over GST control) | 1.17 fold enrichment (6-mer frequency, TF over GST control) | 1.17 fold enrichment (6-mer frequency, TF over GST control) | 1.05 fold enrichment (6-mer frequency, TF over GST control) | 1.07 fold enrichment (6-mer frequency, TF over GST control)
GTGTTT | 1.09 fold enrichment (6-mer frequency, TF over GST control) | 1.14 fold enrichment (6-mer frequency, TF over GST control) | 1.21 fold enrichment (6-mer frequency, TF over GST control) | 1.18 fold enrichment (6-mer frequency, TF over GST control) | 1.11 fold enrichment (6-mer frequency, TF over GST control) | 1.02 fold enrichment (6-mer frequency, TF over GST control) | 1.17 fold enrichment (6-mer frequency, TF over GST control) | 1.21 fold enrichment (6-mer frequency, TF over GST control)
TGCACG | 1.15 fold enrichment (6-mer frequency, TF over GST control) | 1.14 fold enrichment (6-mer frequency, TF over GST control) | 1.03 fold enrichment (6-mer frequency, TF over GST control) | 1.13 fold enrichment (6-mer frequency, TF over GST control) | 1.24 fold enrichment (6-mer frequency, TF over GST control) | 1.22 fold enrichment (6-mer frequency, TF over GST control) | 1.26 fold enrichment (6-mer frequency, TF over GST control) | 1.06 fold enrichment (6-mer frequency, TF over GST control)
AGTACA | 1.13 fold enrichment (6-mer frequency, TF over GST control) | 1.13 fold enrichment (6-mer frequency, TF over GST control) | 1.07 fold enrichment (6-mer frequency, TF over GST control) | 1.19 fold enrichment (6-mer frequency, TF over GST control) | 1.07 fold enrichment (6-mer frequency, TF over GST control) | 1.01 fold enrichment (6-mer frequency, TF over GST control) | 1.13 fold enrichment (6-mer frequency, TF over GST control) | 1.11 fold enrichment (6-mer frequency, TF over GST control)
